Results on 24 molecules are retold here after PubChem BioAssay (NCATS).

Inconclusive results are not listed. Where a call stands in place of a potency, no number is given. Activity calls are given as the source filed them. Calls follow the shape of the dose curve; as a rule, active = well fitted inhibition curve with a large enough effect; inconclusive = small, poorly fitted or top-dose-only effect; inactive = flat fitted curve, though single readings scatter.

Sequence of Calcium and integrin-binding protein 1 (Homo sapiens) (Q99828 whole entry, looked up): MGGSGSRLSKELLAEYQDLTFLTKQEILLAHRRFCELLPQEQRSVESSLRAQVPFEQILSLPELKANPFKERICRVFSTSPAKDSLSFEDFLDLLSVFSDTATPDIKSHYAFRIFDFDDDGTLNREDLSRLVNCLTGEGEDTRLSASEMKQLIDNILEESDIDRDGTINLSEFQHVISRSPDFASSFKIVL

In this assay the target is Calcium and integrin-binding protein 1 (Homo sapiens) (UniProt Q99828). As to the kind of experiment: Primary qHTS for Identification of Calcium Integrin Binding Protein 1 (CIB1) Competitor (AID 1508620).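 Also: GST tagged CIB1 binding a fluorescein labelled alphaIIb integrin peptide tracer; top concentration of the series differs between compounds.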 Particulars: CIB1-GST / FITC-alphaIIb peptide fluorescence polarization; series mostly up to 114 µM. The procedure, abridged:
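CIB1-GST (1 uM final) and compound incubated 15 min at room temperature before adding FITC-alphaIIb peptide tracer (100 nM final). Competition for binding read by fluorescence polarization (ex 480, em 540) after another 15 min at room temperature.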
(In general: In qHTS, concentration-response curves come from the screen itself.)
On to `N#Cc1nc(Nc2ccccc2)nc(NC2CCCCC2)n1`, for which the Potency entry is “inactive”.

`CC(=O)Nc1sc2c(c1Br)CCNC2`: the Potency result was “inactive”.

Take `Cc1ccc(-c2ccc(=O)n(CC(=O)NCCCc3ccccc3)n2)cc1`: the Potency result was “inactive”. Under `Cc1cc2c(s1)c1cnn(Cc3ccc(-n4cncn4)cc3)c(=O)c1n2C` stands “inactive”. For `CCCC(C)NC(=O)Cn1nc(-c2ccc(C)cc2)ccc1=O` (centres undefined) the value was “inactive”; for `Cc1ccc(NS(=O)(=O)c2ccc3c(c2)CCC(C)(C)O3)cc1C`, “inactive”. For `N#Cc1ncc(C(=O)OCC(=O)NC2C3CC4CC(C3)CC2C4)cn1` (centres undefined) the value was “inactive”; for `O=S(=O)(c1ccc2c(c1)OCCO2)C1CCC(S(=O)(=O)c2c(F)cccc2F)CC1` (centres undefined), “inactive”.

Regarding `O=C(Nc1nnc(-c2ccncc2)s1)Nc1ccc(Cl)c2ccccc12`, the Potency entry was “inactive”. For `O=S(=O)(Nc1nccs1)c1ccc(NCc2ccccc2O)cc1` the value was “inactive”; for `O=S(=O)(Nc1nc(-c2ccccc2C(F)(F)F)nc2ccccc12)c1ccc(Br)cc1`, “inactive”; for `Cc1ccc(-c2ccc(C(C)Nc3nc(-c4ccccc4C(C)C)ncc3C)cc2)cn1` (centres undefined), “inactive”.

As to `COc1cc(-c2ccc3ncnc(NCC4CCCO4)c3c2)cc(OC)c1OC` (centres undefined), the Potency result was “inactive”. Under `O=C(Nc1ccc2c(c1)CCC2)Nc1nnc(-c2ccncc2)s1` stands “inactive”; under `COc1cc(-c2ccc3ncnc(NCCc4cnc[nH]4)c3c2)cc(OC)c1OC`, “inactive”; under `CCc1nn2c(=O)cc(NC3CNC3)nc2s1`, “inactive”.

Consider `Cc1ccc(OCCn2c(CCNC(=O)c3ccc(Br)cc3)nc3ccccc32)cc1`, for which the Potency entry was “inactive”. For `O=C(CNC(=O)c1ccc2n[nH]nc2c1)OC(C(=O)Nc1cc(C(F)(F)F)ccc1Cl)c1ccccc1` (centres undefined) the value was “inactive”; for `Cc1cc2c(s1)c1cnn(Cc3ccc(S(C)(=O)=O)cc3)c(=O)c1n2C`, “inactive”. For `CC(=O)Nc1ccc(S(=O)(=O)N2CCN(c3ccc(C(C)=O)cc3)CC2)cc1` the value was “inactive”. For `Cc1cc(N[S+](=O)([O-])c2ccc(NC(=O)Cc3ccc(Cl)nc3)cc2)no1` the value was “inactive”; for `c1csc(CNc2ncnc3ccc(-c4ccc5c(c4)OCO5)cc23)n1`, “inactive”. As to `Cc1cc(NC(=O)Nc2nnc(-c3cccnc3)s2)ccc1F`, the Potency result is “inactive”. With `Cc1ccc(-c2ccc(=O)n(CC(=O)NCCc3cnc[nH]3)n2)cc1`, the Potency entry is “inactive”.
